The list is not random: actives were taken first. Their share in the collection is about 8.8%.
KB-V1 cytotox: KB-V1 MDR subline cytotoxicity. 3.4% of 400,000 active. Potency, µM (top dose mostly 46.1 µM), hits mostly cytotoxic. KB-V1 MDR cells viability, CellTiter-Glo, 72 h. AID 1347076; note: potency is the fitted concentration of half-maximal effect; nearly all actives have a fitted effect of over 60% in size
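KB-V1 MDR subline cells in DMEM (phenol-red free, 10% FBS) exposed to compounds in qHTS concentration series for 72 h at 37 degrees C. Viability read by CellTiter-Glo luminescence; concentration-effect curves fitted after normalization and correction.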
KB-3-1 tox: kills parental KB-3-1 adenocarcinoma cells; KB-3-1 viability, CellTiter-Glo ATP luminescence, 72 h; Potency, µM (highest dose often 46.1 µM), most hits filed as cytotoxic; 1.4% of 400,000 active; AID 1347075; note: potency is the fitted concentration of half-maximal effect; nearly all actives have a fitted effect of over 60% in size
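Cytotoxicity measured as CellTiter-Glo luminescence after 72 h at 37 C. Compound titrations were pinned onto drug-naive KB-3-1 parental adenocarcinoma cells grown in DMEM with 10% FBS, and normalized data fitted to concentration-response curves.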
IL-1B inflam inh: inflammasome signaling inhibition, IL-1 beta readout; THP-1 LPS/ATP IL-1B secretion, AlphaLISA, 16 h; stronger effect = lower value; activity change, % at 57.5 µM; 4.7% of 360,000 active; AID 743279; in the data active = activity change below about -50%; inconclusive = mostly about -30% to -49%
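THP-1 cells pretreated 1 hr with compounds (up to 57.5 uM final), then stimulated with LPS (250 ng/mL final) plus ATP (1.25 mM final); secreted IL-1B measured by AlphaLISA after 16 hr, decreased signal indicating inhibition.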
HT1080-NT tox: kills 2HG-producing HT-1080-NT fibrosarcoma cells; HT-1080-NT fibrosarcoma viability, CellTiter-Glo ATP luminescence, 48 h; Potency, µM (highest dose often 46.1 µM), for the others: top-dose activity, negative = less viability, most hits filed as cytotoxic; 1.6% of 360,000 active;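 note: NT is the 2HG producing partner of a matched IDH1 knockdown line; potency is the fitted concentration of half-maximal effect; 0% = DMSO-treated cells and -100% = media-only wells without cells; nearly all actives have a fitted effect of over 55% in size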
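HT-1080-NT fibrosarcoma cells (2HG-overproducing), 750 cells/well in RPMI with 5% FBS, dosed after 2 h and incubated 48 h at 37C. CellTiter-Glo luminescence normalized to DMSO and no-cell wells; concentration-response curves fitted and classed.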
HT1080 IDH1KD tx: kills HT-1080 cells with IDH1 knockdown. HT-1080 IDH1 knockdown viability, ATP luminescence, 48 h. Potency, µM (highest dose often 46.1 µM), for the others: at the highest dose activity, negative = toxicity, most hits filed as cytotoxic. 2% of 360,000 active;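 note: potency is the fitted concentration of half-maximal effect; 0% = DMSO wells and -100% = cell-free medium wells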
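In this qHTS, HT-1080 cells depleted of IDH1 are exposed for 48 h at 37 °C to compound titrations. Toxicity is scored from CellTiter-Glo luminescence, with DMSO as full viability and medium alone as none.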
Active calls of the source: *; i = inactive; u = inconclusive; x = no result shown. Unless noted, calls come from the whole dose curve; as a rule, active = well fitted curve in the direction sought with a large enough effect; inconclusive = small, poorly fitted or top-dose-only effect, or another doubt; inactive = no such curve, though single readings can be large; an effect the other way counts as inactive or inconclusive. Unless noted, % is set by controls: 0 for no effect and ±100 for the full control effect.

SMILES	KB-V1 cytotox	KB-3-1 tox	IL-1B inflam inh	HT1080-NT tox	HT1080 IDH1KD tx
O=S1OC(c2ccccc2)c2cc(Cl)ccc21 (configuration not stated)	i	i	-110.8*	-3.9%	-11.2%
CC(=O)OCC1OC(Sc2cccc3cccnc23)C(OC(C)=O)C(OC(C)=O)C1OC(C)=O (configuration not stated)	i	i	-96.9*	u	-16.9%
O=C(Nc1ccccn1)c1ccc([N+](=O)[O-])o1	u	u	-91.6*	u	u
CCc1ccc(NC(=O)N2CCN(C(=O)C3CCCO3)CC2)cc1 (configuration not stated)	i	i	6.7	16.1%	12.4%
Cc1cc(NC(=O)CCC(=O)N(Cc2cccs2)C(C)(C)C(=O)NC2CCCCC2)no1	i	i	-12.8	8.6%	0.1%
Cc1ccccc1OCCOC(=O)c1cc(S(=O)(=O)N2CCCCC2)ccc1N1CCOCC1	i	u	-13.8	-3.5%	-20.0%
O=C1C(C2=C(O)c3ccccc3C2=O)=Nc2ccccc21	7.31µM*	u	-93.4*	-26.8%	u
COc1ccc(NC(=O)CN(C)CC(=O)NC2CCC(C)CC2)cc1 (configuration not stated)	20.6µM*	i	-0.4	-4.7%	15.6%
CC(C)(C)C(O)CN1CCCC1 (configuration not stated)	u	i	-6.4	-5.8%	1.3%
Cc1ccc(-c2cc(C(=O)NCCCN3CCCC3)c3ccccc3n2)cc1C	i	u	-73.1*	u	u
CC(C)(C)NC[C@H](O)COc1cccc2c1CCCC2=O	i	i	-17.4	-4.5%	-12.7%
COc1ccc(-n2nnnc2SCC(=O)NCCc2ccc(OC)c(OC)c2)cc1	8.2µM*	i	5.7	-9.2%	-24.3%
O=C(Cc1c(Cl)cccc1Cl)Nc1cccnc1	i	i	34.3	13.1%	16.7%
COc1ccc(NC(=O)Cn2ncc3c([nH]c4ccccc43)c2=O)cc1Cl	u	i	x	x	x
OC(c1ccccc1)(c1ccccc1)c1nccc2ccccc12	18.4µM*	u	-55.1*	3.1%	14.1%
Cc1cc(C)c2[nH]c(=O)c(CN(CC3CCCO3)S(=O)(=O)c3ccc4c(c3)OCCO4)cc2c1 (configuration not stated)	i	i	u	19.8%	4.6%
O=C(Nc1ccc(N2CCOCC2)c(Cl)c1)c1ccc(F)cc1	14.6µM*	i	0.0	4.3%	-0.3%
COC(=O)c1cc2sccc2n1Cc1c(C)cc(C)cc1C	i	i	x	x	x
Fc1cccc(NC(=S)Nc2ccc(Br)cc2)c1	i	i	-29.3	u	u
CC(C)CNC(=O)c1ccc(NC(=O)c2cccs2)cc1	u	i	20.0	5.3%	12.2%
Cc1cc2nc(C3CCN(CC4COc5ccccc5O4)CC3)[nH]c2cc1C (configuration not stated)	i	u	u	14.6µM*	u
CCCCn1c(N)c(N(CCC(C)C)C(=O)COC(=O)c2ccc([N+](=O)[O-])s2)c(=O)[nH]c1=O	i	i	-73.9*	0.4%	u
Cc1cc(Nc2ccc(C)c(C)c2)c2ccccc2n1	i	i	x	u	16.4µM*
COc1ccccc1OCCCn1c(=O)oc2ccccc21	i	i	-12.6	7.4%	1.9%
CCOC(=O)C1(Cc2cccc(Cl)c2)CCCN(CCO)C1 (configuration not stated)	i	i	-2.7	-7.2%	7.2%
SMILES	KB-V1 cytotox	KB-3-1 tox	IL-1B inflam inh	HT1080-NT tox	HT1080 IDH1KD tx
CCn1c(SCc2nc3scc(-c4ccccc4)c3c(=O)[nH]2)nnc1-c1cccs1	i	i	0.6	u	u
Cc1ccc(Cl)cc1NC(=O)Cn1c(=O)cc(C)c2c(C)nn(C)c21	i	i	x	x	x
Cc1cc(C)n(-c2nc(N(c3ccccc3)c3ccccc3)nc(-n3nc(C)cc3C)n2)n1	2.59µM*	18.4µM*	-84.0*	4.8%	2.3%
CNC(=O)c1c(NC(=O)c2ccco2)sc2c1CCCC2	i	i	-81.1*	1.3%	-1.5%
Cc1nc(N/N=C/c2cccc([N+](=O)[O-])c2)cc(N2CCCCC2)n1	i	i	26.4	-0.6%	10.4%
Cc1ccc2nc(N(CCCN(C)C)C(=O)c3ccc(S(=O)(=O)N4CCc5ccccc5C4)cc3)sc2c1	20.6µM*	u	-96.2*	u	13µM*
CN(C)c1ccc(-c2cc(NC=O)c3ncc(-c4ccc(F)c(Cl)c4)n3c2)cc1	i	u	u	u	u
Cc1ccc(C2=N/C(=C/N3CCOCC3)C(=O)O2)cc1	i	i	-27.2	0.6%	13.6%
CCOC(=O)c1c(C)oc2c1c(C=NCc1ccccn1)c(O)c1ccccc12	u	u	-94.0*	-5.1%	-13.2%
COC(=O)CSc1ccc(-c2nc3ccc(C)cc3[nH]2)cn1	i	i	-89.6*	-1.1%	13.8%
Cc1ccccc1C(=O)N/N=C/c1cccc2ccccc12	i	i	29.8	1.9%	0.2%
C=CCN1C(=O)C(CC(=O)Nc2ccc(OCCC)cc2)N(CCCN2CCN(Cc3ccccc3)CC2)C1=S (configuration not stated)	u	i	-67.2*	16.4µM*	16.4µM*
CN(C)c1ccc2c(=O)cc[nH]c2c1	i	i	21.3	9.2%	24.7%
O=C(CNC1CCCC1)Nc1ccc(N2CCCCCC2)cc1	u	i	-19.3	-29.4%	u
O=S(=O)(c1cccc(NC(=S)N2CCN(c3cccc(Cl)c3)CC2)c1)C(F)F	i	i	u	20.6µM*	23.1µM*
CCOC(=O)c1c(NC(=O)c2cccnc2)sc(C)c1C	i	i	-54.1*	9.8%	2.0%
Cc1cc(-c2ccc(C(C)C)c(S(=O)(=O)Nc3cc(C)on3)c2)on1	i	i	15.1	3.2%	-2.0%
C[C@@]12C(=O)Nc3ccccc3C(=O)N1[C@H]1c3cc(Cl)ccc3OC[C@@H]1[C@@H]2c1ccccc1	u	u	u	u	18.4µM*
COc1cccc(NC(=O)Nc2cc(Cl)ccc2C)c1	u	i	-75.8*	-11.5%	-5.4%

High-throughput results: PubChem BioAssay, National Center for Advancing Translational Sciences (NCATS)
